# Screens: PubChem, National Center for Advancing Translational Sciences (NCATS)
# A selection: hits, their analogues and other compounds. The true share with any hit is near 21%.
# Pf growth 96h: inhibits malaria parasite growth, 96 h. P. falciparum luciferase reporter growth, 96 h. Potency, µM (series often up to 28.7 µM), without a hit: top-dose activity change, negative = inhibition, usual class: inhibitors. 320,000 tested, 6.9% active; note: potency is the fitted concentration of half-maximal effect; % is set by controls: 0 for no effect and ±100 for the full control effect
#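 Parasite growth measured via integrated firefly luciferase reporter in P. falciparum. Infected erythrocytes at 2% hematocrit, 0.05% parasitemia final were treated 96 hours at 37 C under 5% CO2, and luminescence was read.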
# Cycloheximide cs: counter-screen for Shiga toxin inhibitors: cycloheximide protein synthesis inhibition | max response, % | cell reporter, cycloheximide protein synthesis inhibition counterscreen | 300,000 tested, 12% active | AID 2314; in the data active = max response mostly above about 13%, no sharp cut-off; inactive = mostly below about 14%; note: read at 38.3 µM for the half of the compounds with a filed dose; 0% is about no effect
# HCV inh: HCV inhibition; 340,000 tested, 3.4% active; Potency, µM (doses to about 41.8 µM), for the others: at the highest dose activity change, negative = inhibition, usual class: inhibitors; AID 651820; Huh7.5.1 HCVcc-Cre infection, luciferase reporter, 44 h; note: potency is the fitted concentration of half-maximal effect; % is set by controls: 0 for no effect and ±100 for the full control effect
#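 Cells (1,000/well) were plated 4 h before compound, then infected with HCVcc-Cre virus (~0.5 moi). After 44 h further culture, infection was read as luciferase luminescence following a 15 min substrate incubation at room temperature.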
# Shiga inhibitor: inhibitors of Shiga toxin in Vero cells. Vero cells, Shiga toxin protein synthesis inhibition reporter. inhibition, % at 38.7 µM. 290,000 tested, 9.2% active; in the data active = inhibition mostly above about 28%, no sharp cut-off; inactive = mostly below about 43%; note: 0% is about no effect
# Pf growth 48h: inhibits P. falciparum growth in the first generation, 48 h; 310,000 tested, 5.9% active; P. falciparum luciferase growth in erythrocytes, 48 h; Potency, µM (series often up to 28.7 µM), inactives show at the highest dose activity change, negative = inhibition, actives largely listed as inhibitors; note: potency is the fitted concentration of half-maximal effect; % is set by controls: 0 for no effect and ±100 for the full control effect
#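 In quantitative HTS format, infected erythrocytes bearing luciferase-reporter parasites were treated for a single generation at 37 C. Luminescence after adding detection reagent served as the growth measure.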
# HCMV antiviral: human cytomegalovirus inhibition. HFF cells, HCMV-luciferase reporter, 72 h; hits give low values. activity change, negative = inhibition, % at 57.5 µM. 410,000 tested, 4.5% active. AID 1259415; in the data active = activity change below about -60%; inconclusive = no clear call, values can overlap the other calls; inactive = above about -39%; note: % is set by controls: 0 for no effect and ±100 for the full control effect
#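 Two compound doses tested in HFFs infected with HCMV-luciferase, MOI 1 PFU/cell, 72 h at 37C. Lysate luminescence read with OneGlo; data normalized against buffer-only and 10uM Salinomycin inhibitor controls.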
# Numbers without * were called inactive; i = inactive; ? = inconclusive; / = no result shown; ! = not confirmed by another sample; [ ] = remark or other dose. Unless noted, calls come from the whole dose curve; as a rule, active = well fitted inhibition curve with a large enough effect; inconclusive = small, poorly fitted or top-dose-only effect, or another doubt; inactive = no such curve, though single readings can be large or run the other way.
SMILES,Pf growth 96h,Cycloheximide cs,HCV inh,Shiga inhibitor,Pf growth 48h,HCMV antiviral
COc1ccc(Cl)cc1NC(=O)CN(C)C(=O)c1cc2c(s1)CCCC2,5.2µM*,/,?,/,9.3µM*,-21
O=C(Nc1cccc(C(=O)Nc2cccc(Br)c2)c1)c1ccccc1,?,12,14µM*,20,?,-22
CC(=O)n1cc(/C=N/NC(N)=S)c2ccccc21,-5%,17,-20%,-12,0%,-27
CC(=O)CCC(=O)N1CCCC(CNC(=O)c2ccc(-c3ccccc3)cc2)C1 (centres undefined),?,21*,1%,42*,-17%,-2
O=C(Cc1ccc(Br)cc1)c1ccc(O)cc1O,/,49*,17%,186*,71%,?
CSc1ccc(C(c2c(C(=O)O)[nH]c3ccccc23)c2c(C(=O)O)[nH]c3ccccc23)cc1,-26%,-2,-21%,/,-1%,27
CN=c1scc(-c2ccccc2Br)n1/N=C/c1ccc[nH]1,102%,29*,/,86*,163%,/
Cc1ccc(S(=O)(=O)N(C)C)cc1NC(=O)c1ccccc1SCC(=O)N1CCCC1,?,/,-2%,/,?,-36
Cc1cc(Br)ccc1NC(=O)CSc1nnc(CN2CCOCC2)n1C,3%,-3,1%,-14,-1%,-18
COc1ccc(C(CC(=O)O)NC(=O)c2cc3ccccc3oc2=O)cc1OC (centres undefined),/,/,/,/,/,18
Cc1ccc2c(c1)-c1nc(-c3ccc4c(c3)NC(=O)CO4)cc(-c3ccc(F)cc3)c1CO2,/,/,/,/,/,-4
COc1cc(CN2CCN(CC3CC3)CC2CCO)cc(OC)c1 (centres undefined),?,-1,11%,8,-1%,29
Cc1cc(C)n2cc(-c3ccc(Cl)cc3)c(C(=O)O)c2n1,141%,22*,-9%,51*,93%,98
O=C(COC(=O)CCSc1ccccc1)NCc1ccccc1,36%,10,?,11,10%,-32
O=C(CCOc1ccccc1)Nc1ccccc1,12µM*,27*,7%,41,17%,13
CCCS(=O)(=O)N1CCCC(c2nc(-c3ccc(OC)cc3)no2)C1 (centres undefined),?,17,2%,12,/,-33
CC(C)(C)CC(C)(C)NCC(O)COc1c(F)cc(Br)cc1F (centres undefined),0.59µM*,-5,?,-10,/,-3
CCOCCCNC(=O)c1ccc(OC)c(OC2CCN(C(C)C)CC2)c1,15µM*,4,5%,6,13%,20
COc1cc(C2c3cc4c(cc3OC(NNC(N)=S)C2C)OCO4)cc(OC)c1OC (centres undefined),/,/,-12%,/,/,-81*
COc1ccc(OC)c(NC(=O)Nc2ccc3c(c2)CCC3)c1,-22%,19*,?,28*,-10%,6
CN(c1ccc(C(=O)NC2CC2)cc1)S(=O)(=O)c1ccccc1,/,11,0%,-9,4.7µM*,49
Cc1ccc(/C=C/C(=O)c2ccc(N3CCOCC3)cc2)s1,208%,27*,?,83,234%,20
Cc1ccccc1Nc1nc(-c2sc(NC(=O)c3ccc([N+](=O)[O-])cc3)nc2C)cs1,13µM*,16*,/,39,?,/
CC1(NC(=O)NCc2ccccc2)CCS(=O)(=O)C1 (centres undefined),?,-3,11%,-4,17%,-35
COc1ccccc1-c1cc(C(=O)N2CCCC2)no1,?,34*,?,84*,132%,51
SMILES,Pf growth 96h,Cycloheximide cs,HCV inh,Shiga inhibitor,Pf growth 48h,HCMV antiviral
CC(C)C[C@@H]1O[C@H](CCc2ccccc2)Cc2[nH]c(=S)[nH]c(=O)c21,/,/,/,/,/,8
CCC(=O)c1ccc(OCC(=O)NCC2COc3ccccc3O2)cc1 (centres undefined),?,/,1%,/,-10%,-14
CCOC(=O)C1=C(C)N=c2sc(=Cc3cc(Cl)c(OCC(=O)O)c(Cl)c3)c(=O)n2C1c1cccc(OC)c1 (centres undefined),/,/,/,/,/,-5
CCOC(=O)c1c(C)[nH]c(C)c1S(=O)(=O)NCC(=O)Nc1cccc(C(F)(F)F)c1,/,/,/,/,/,-5
CCN1C(=NCCN2CCOCC2)N[C@@H](c2ccccc2)C(C(=O)OC)=C1C,1.1µM*!,-2,25%,-3,3%,?
CC(C)C[C@@H]1Cc2[nH][nH]c(=O)c2[C@H](c2ccc(Cl)cc2)O1,/,/,/,/,/,-19
Cc1ccc(N/C=C/C(=O)C(C)(C)C)c(O)c1,?,62*,-2%,68*,/,/
CC(=O)c1cccc(-c2ccnc3c2CC(C(=O)NCc2ccc(F)c(F)c2)O3)c1 (centres undefined),/,/,/,/,/,29
O=C(CCCN1CCC(C(=O)c2ccc(F)cc2)CC1)c1ccc(F)cc1,-7%,-1,?,-12,?,-6
Cc1ccsc1/C=N/NC(=O)c1ccc2c(c1)OCCO2,20%,23*,-16%,23,161%,37
Cc1ccc(CNC(=O)c2nccnc2C(=O)O)cc1,4.7µM*,1,6%,-6,3%,-16
O=C(c1ccc(C(=O)N2CCCc3ccccc32)nc1)N1CCCc2ccccc21,?,12,4%,33,-30%,14
Cn1ccnc1SCC(=O)Nc1cccc2ccccc12,/,39*,6%,25,13%,?
Cc1ccc(C)c(-c2nnc(NC(=O)Cc3ccc(F)cc3)o2)c1,?,-1,?,-8,?,/
C/C(=N\NC(=O)C1CC1)c1ccc(C)c(C)c1,-26%,28,8%,1,?,25
CCn1c(=N)n(CC(O)c2ccccc2)c2ccccc21 (centres undefined),-9%,1,15%,-16,?,-16
COc1ccccc1NC(=O)CSc1nnc2c(n1)[nH]c1ccccc12,/,/,/,/,/,11
CCOc1ccc(CC(=O)Nc2nccs2)cc1,32%,20*,20%,12,3%,19
Cc1cc(C)cc(NS(=O)(=O)c2cnc(Cl)c(Cl)c2)c1,/,0,11µM*,-16,0%,-15
Cc1cc(C)n(S(=O)(=O)c2ccc(C)c(C)c2)n1,2%,-1,18%,-5,1%,-3
COc1cc(/C=C/C(C)=NNc2ccccc2)ccc1O,/,/,?,/,/,-61*
O=C(CSc1nc2ccccc2[nH]1)N=Nc1c(O)[nH]c2ccccc12,79%,17*,10%,0,35%,19
CC(C)OCCCNC(=O)c1c(N)n(CC2CCCO2)c2nc3ccccc3nc12 (centres undefined),?,4,2%,-12,3.3µM*,-24
COc1ccc([C@H]2CC(=O)C=C(/C=C/Cc3ccccc3)C2)cc1,?,/,-4%,/,?,9
O=C(Nc1cnc2ccccc2c1)c1cccc(-n2cnnn2)c1,-1%[5.75 µM],88*,5%,164*,0.12µM*,109
CCOCCCNCc1ccc(OCCC(C)C)c(OC)c1,37%,6,1%,2,-19%,-13
